This note sets out measurements from PubChem BioAssay.

Molecules are shown by their SMILES. Active and inactive are the calls of the source.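 Rule for the calls, unless noted: active = inhibition above 20% together with a positive visual image hit; inconclusive = visual image hit but inhibition not above 20%; inactive = no visual image hit.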

A word on the inhibition: it is the drop in the measured response relative to a control, in per cent.

A short description of test [1]: inhibitors of TNFa-induced NFkB p65 translocation, primary screen, imaging, HUVEC, MLSMR starter and 10KST1 sets (AID 438).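 For inhibition: signal is the nuclear over cytoplasmic p65 intensity ratio per well.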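 Note: compound added about 3h40 before a 20 min TNFalpha stimulation.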 The note with it: HUVEC TNFa-induced p65 nuclear translocation; cell count: measured here: nuclei count (cytotoxicity indicator), at 2.08 µM; inhibition: at 2 µM, stronger effect = higher value, 0% TNFa-plus-vehicle, 100% no-TNFa wells.
Test [2] is described as follows: inhibitors of mutant huntingtin aggregation, primary screen, imaging, exon1htt(103Q)mCFP cells, high-content imaging (AID 483;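 active = visual image review flags a hit and inhibition of aggregation exceeds 20%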;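 note: compound exposure lasted 3 days before fixation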;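 for nuclei count: percent of the per-plate median nuclei count of sample wells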). Particulars: exon1htt(103Q)mCFP cell line, aggregate imaging, at 2 µM; inhibition of aggregation: stronger effect = higher value; nuclei count: measured here: cell count, toxicity.
A short description of test [3]: inhibitors of E-selectin induction by TNFa, primary screen, imaging, HUVEC, immunofluorescence, MLSMR starter and 10KST1 sets (AID 487;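 active = visually confirmed hit in the image check and inhibition above 20%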;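 for inhibition: signal is fraction of cell area covered by stained E-selectin grains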;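 for nuclei count: 100% = median nuclei count of all wells on the same plate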). Particulars: HUVEC TNFalpha-induced E-selectin immunofluorescence imaging, at 2 µM; inhibition: stronger effect = higher value; nuclei count: measured here: cell number, toxicity.
Test [4] deals with Voltage-gated potassium channel subunit beta-2 (Rattus norvegicus) (UniProt P62483). The experiment in a line: KvBeta enzyme negative modulators, primary screen, biochemical, NADPH fluorescence (AID 622;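 active = fluorescence slope higher than the sample average by over 3 SD, cut at about -0.22 in these data, passing the limit was not always enough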;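 note: slope of raw intensity against log time taken from 70 to 1610 s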). The note with it: recombinant KvBeta, 4-cyanobenzaldehyde reduction, at 10 µM, stronger effect = higher value.
For test [5] the target is unchanged. The test is described as follows: KvBeta positive modulators, primary screen, biochemical, NADPH fluorescence (AID 623;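 active = NADPH fluorescence slope more negative than the mean of all samples by about 3 SD, 99.7% confidence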;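 note: fluorescence intensity change per second fitted from 20 to 320 s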). Particulars: Recombinant KvBeta, NADPH fluorescence decrease slope, 10 min; at 10 µM; stronger effect = lower value.
Test [6] addresses Alpha-2C adrenergic receptor (Homo sapiens) (UniProt P18825). The experiment in a line: modulators of alpha2C/GIRK thallium flux, primary screen, cell-based, HEK293 alpha2C/GIRK1/2 (AID 624;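 active = fluorescence slope after compound addition differing from the mean of all screened samples at 99.7% confidence, in either direction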;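 note: slope of fluorescence ratio to pre-addition baseline per second over 15 to 24 s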). Particulars: thallium flux BTC fluorescence, at 10 µM, actives lie on both sides.
Test [7] is described as follows: inhibitors of Sendai virus-induced IRF3 signaling, primary screen, TLR/RLR signaling modifier project, cell-based, Sendai virus stimulus, luciferase, 10K MLSCN set (AID 602276;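 active = inhibition at or above 50% at 10 µM; inactive = inhibition below 50%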;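 note: firefly luciferase from ISG56 promoter only with Renilla not read in this screen; 0% = Sendai virus plus DMSO and 100% = medium plus DMSO without virus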). The note with it: HEK293 RL24 IRF3 luciferase reporter, at 10 µM, stronger effect = higher value.
Test [8] can be described thus: inhibitors of poly I:C-induced TLR3 signaling, primary screen, cell-based, poly I:C stimulus, luciferase, 10K MLSCN set (AID 602277;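 active = inhibition of the reporter signal at or above 50%; inactive = inhibition below 50%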). Particulars: HEK293-TLR3 RL24 IRF3 luciferase reporter, at 10 µM, stronger effect = higher value. Background: Reporter assays use an easily measured gene product as a stand-in for the process of interest.

Chain of Voltage-gated potassium channel subunit beta-2 (Rattus norvegicus) (P62483 whole entry, looked up): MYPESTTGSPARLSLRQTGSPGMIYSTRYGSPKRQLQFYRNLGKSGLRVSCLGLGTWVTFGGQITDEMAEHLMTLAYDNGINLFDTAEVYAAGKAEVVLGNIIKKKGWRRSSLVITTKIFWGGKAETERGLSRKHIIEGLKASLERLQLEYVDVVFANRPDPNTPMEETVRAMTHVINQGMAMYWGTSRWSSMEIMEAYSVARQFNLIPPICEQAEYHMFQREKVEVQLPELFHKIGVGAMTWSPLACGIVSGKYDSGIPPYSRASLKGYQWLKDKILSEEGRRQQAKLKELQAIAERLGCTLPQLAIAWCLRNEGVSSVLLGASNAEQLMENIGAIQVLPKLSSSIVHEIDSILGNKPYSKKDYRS
Chain of Alpha-2C adrenergic receptor (Homo sapiens) (P18825 whole entry, looked up): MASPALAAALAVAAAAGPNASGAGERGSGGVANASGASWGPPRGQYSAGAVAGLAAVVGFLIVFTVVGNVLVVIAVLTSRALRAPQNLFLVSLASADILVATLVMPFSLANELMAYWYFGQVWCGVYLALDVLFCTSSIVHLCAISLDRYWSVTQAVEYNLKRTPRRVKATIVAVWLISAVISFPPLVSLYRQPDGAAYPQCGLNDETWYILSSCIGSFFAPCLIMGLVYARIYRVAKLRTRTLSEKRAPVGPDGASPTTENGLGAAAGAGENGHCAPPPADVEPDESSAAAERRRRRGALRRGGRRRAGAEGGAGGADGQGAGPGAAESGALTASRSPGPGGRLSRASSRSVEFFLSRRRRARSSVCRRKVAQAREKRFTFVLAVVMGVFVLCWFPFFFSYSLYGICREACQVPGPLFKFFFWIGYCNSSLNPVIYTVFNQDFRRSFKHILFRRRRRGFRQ

For `COc1ccc(Nc2ncc3c(n2)CC(c2ccc(OC)cc2)CC3=O)cc1` (centres undefined), in test [1], the cell count is 649. The inhibition in test [1] is 6.3% (inactive); in test [3], -5.5% (inactive); in test [7] it was 5.21% (inactive); in test [8], -19.5% (inactive). For the same molecule, in test [2], the inhibition of aggregation is -7.5% (inactive). Moreover, the nuclei count was found to be 101% in test [2] and 97% in test [3]. Moreover, in test [4], the fluorescence slope was -0.298 (inactive). Further, the NADPH fluorescence slope in test [5] was -3.8e-05 (inactive). Moreover, in test [6], the slope was 0.0047 (inactive).
On to `COc1cc(NC(=O)c2cc(CC(C)C)on2)c(OC)cc1Cl`, for which the cell count in test [1] was 558. Also, the inhibition in test [1] was -6% (inactive); in test [3], -15.3% (inactive); in test [7], 10.7% (inactive); in test [8], 46.6% (inactive). In addition, the inhibition of aggregation in test [2] is 13.1% (inactive). The nuclei count in test [2] amounted to 95.8%; in test [3], 106%. Also, the fluorescence slope in test [4] is -0.575 (inactive). In addition, the NADPH fluorescence slope in test [5] is 5.1e-07 (inactive). Further, in test [6], the slope was 0.00662 (inactive).
For the molecule `CCCCN(C)C(=O)CS(=O)(=O)Cc1nc(-c2cccc(OC)c2)oc1C`, in test [1], the cell count worked out at 737. Further, the inhibition is 1.1% (inactive) in test [1], -26.7% (inactive) in test [3], 16.1% (inactive) in test [7] and 16.3% (inactive) in test [8]. In addition, in test [2], the inhibition of aggregation was 13.9% (inactive). Further, the nuclei count in test [2] is 98.3%; in test [3], 115%. The fluorescence slope in test [4] is -0.518 (inactive). For the same molecule, the NADPH fluorescence slope in test [5] was -3.7e-05 (inactive). Moreover, in test [6], the slope is 0.00718 (inactive).
Turning to `Cc1ccccc1NC(=O)C1CCCN(S(=O)(=O)c2cnc[nH]2)C1` (centres undefined), the cell count in test [1] worked out at 726. Also, the inhibition in test [1] was -11% (inactive); in test [3] it was -26.7% (inactive); in test [7] it was 10.6% (inactive); in test [8], 32.6% (inactive). The inhibition of aggregation in test [2] was 21.2% (inactive). Moreover, the nuclei count turned out to be 109% in test [2] and 124% in test [3]. In addition, the fluorescence slope in test [4] was -0.564 (inactive). Besides, in test [5], the NADPH fluorescence slope is -2e-05 (inactive). Moreover, the slope in test [6] is 0.0067 (inactive).
For `Cc1ccc2c(C)nc(NC3=NCN(C(C)C)CN3)nc2c1`, the cell count in test [1] came out at 604. Besides, the inhibition in test [1] was 4.7% (inactive); in test [3] it was -33.7% (inactive); in test [7], 11.3% (inactive); in test [8], 14.9% (inactive). Also, in test [2], the inhibition of aggregation was 5.5% (inactive). In addition, the nuclei count in test [2] was 93.5%; in test [3], 125%. In addition, the fluorescence slope in test [4] was -0.543 (inactive). Also, the NADPH fluorescence slope in test [5] is 1.2e-05 (inactive). In addition, the slope in test [6] is 0.0049 (inactive).
Regarding `COc1ccc(-c2nc(C#N)c(N3CCN(c4ccccc4)CC3)o2)cc1`, the cell count in test [1] stood at 841. The inhibition in test [1] was 1.4% (inactive); in test [3], -64.6% (inactive); in test [7] it was 5.66% (inactive); in test [8] it was 24.4% (inactive). Besides, the inhibition of aggregation in test [2] was -19.5% (inactive). Moreover, the nuclei count was 96.2% in test [2] and 118% in test [3]. In addition, the fluorescence slope in test [4] was -0.577 (inactive). In addition, the NADPH fluorescence slope in test [5] was 1.4e-05 (inactive). For the same molecule, in test [6], the slope was 0.00659 (inactive).
For the molecule `O=C(O)c1cccc(S(=O)(=O)N2CCOCC2)c1`, the cell count in test [1] is 378. The inhibition in test [1] is -0.6% (inactive); in test [3], 20.2% (inactive); in test [7], -16% (inactive); in test [8] it was -15.1% (inactive). The inhibition of aggregation in test [2] is 12.5% (inactive). The results for the nuclei count in test [2] and in test [3] were 95.2% and 99.4%, respectively. The fluorescence slope in test [4] is -0.472 (inactive). Also, the NADPH fluorescence slope in test [5] is -0.000388 (inactive). In test [6], the slope is 0.00562 (inactive).
As to `O=C(O)CC(NC(=O)c1ccccc1NC(=O)c1ccccc1)C(=O)O` (centres undefined), the cell count in test [1] came out at 284. Also, the inhibition is -0.3% (inactive) in test [1], 22.6% (inactive) in test [3], -6.91% (inactive) in test [7] and -15.2% (inactive) in test [8]. Also, in test [2], the inhibition of aggregation is 8.8% (inactive). Moreover, the nuclei count in test [2] worked out at 111%; in test [3], 90%. For the same molecule, the fluorescence slope in test [4] was -0.403 (inactive). Also, the NADPH fluorescence slope in test [5] was 1.9e-05 (inactive). Besides, the slope in test [6] is 0.00592 (inactive).
Take `O=C(NC1CC1)C1CCN(c2ccc(S(=O)(=O)N3CCOCC3)cc2)CC1`: the cell count in test [1] amounted to 735. The inhibition was -4.1% (inactive) in test [1], -14.8% (inactive) in test [3], -7.23% (inactive) in test [7] and 20.7% (inactive) in test [8]. Also, the inhibition of aggregation in test [2] was -4.3% (inactive). The nuclei count came to 110% in test [2] and 101% in test [3]. The fluorescence slope in test [4] is -0.476 (inactive). In test [5], the NADPH fluorescence slope is -5e-06 (inactive). The slope in test [6] was 0.00268 (inactive).
For `Cc1nc2sc(C(c3ccco3)N3CCN(c4ccccc4F)CC3)c(O)n2n1` (centres undefined), in test [1], the cell count came out at 226. The inhibition in test [1] is -5.9% (inactive); in test [3], -0.8% (inactive); in test [7] it was 7.27% (inactive); in test [8], 10.5% (inactive). Moreover, in test [2], the inhibition of aggregation was 3.8% (inactive). For the same molecule, the results for the nuclei count in test [2] and in test [3] were 104% and 114%, respectively. Moreover, the fluorescence slope in test [4] is -0.436 (inactive). Besides, the NADPH fluorescence slope in test [5] is -6.1e-06 (inactive). For the same molecule, the slope in test [6] is 0.00573 (inactive).
On to `Cc1cc(C)c2c(=O)n(CC(=O)N3CCC(Cc4ccccc4)CC3)sc2n1`, for which the cell count in test [1] was 611. Moreover, the inhibition in test [1] was 16.6% (inactive); in test [3], -6.1% (inactive); in test [7], 20.7% (inactive); in test [8], 46.2% (inactive). In test [2], the inhibition of aggregation was 3% (inactive). Besides, the nuclei count in test [2] worked out at 104%; in test [3] it was 121%. Further, the fluorescence slope in test [4] is -0.559 (inactive). Moreover, the NADPH fluorescence slope in test [5] was -6.7e-06 (inactive). Moreover, the slope in test [6] is 0.00614 (inactive).
`Cc1ccc2nc(NC(=O)C3CCCN(S(=O)(=O)c4cnc[nH]4)C3)sc2c1` (centres undefined): the cell count in test [1] was found to be 567. Also, the inhibition is 6.9% (inactive) in test [1], -42.7% (inactive) in test [3], -43.1% (inactive) in test [7] and -79.3% (inactive) in test [8]. Also, in test [2], the inhibition of aggregation is -11.1% (inactive). The nuclei count was 106% in test [2] and 113% in test [3]. Moreover, the fluorescence slope in test [4] was -0.553 (inactive). The NADPH fluorescence slope in test [5] was -6.7e-06 (inactive). In test [6], the slope was 0.00608 (inactive).
As to `O=C(NCc1ccccc1)c1cc(-c2ccco2)on1`, the cell count in test [1] turned out to be 445. Moreover, the inhibition in test [1] was -0.9% (inactive); in test [3], -18.9% (inactive); in test [7] it was -27.8% (inactive); in test [8] it was -74.9% (inactive). Also, the inhibition of aggregation in test [2] is -0.2% (inactive). Further, the values for the nuclei count in test [2] and in test [3] were 102% and 103%, respectively. In test [4], the fluorescence slope was -0.506 (inactive). Further, the NADPH fluorescence slope in test [5] is -3.5e-05 (inactive). For the same molecule, the slope in test [6] is 0.00556 (inactive).
As for `CCCN(CCC)CCNC(=O)c1cc2c(=O)n(C)c3ccccc3c2n1C`, in test [1], the cell count is 627. The inhibition in test [1] was 0% (inactive); in test [3] it was -57.7% (inactive); in test [7] it was 27.9% (inactive); in test [8] it was 68.2% (active). Moreover, the inhibition of aggregation in test [2] was -18.3% (inactive). For the same molecule, the nuclei count in test [2] was 109%; in test [3], 112%. Further, in test [4], the fluorescence slope is -0.456 (inactive). Further, the NADPH fluorescence slope in test [5] is -7.5e-05 (inactive). Also, in test [6], the slope was 0.00528 (inactive).
